FLuc counter: qHTS profiling assay for firefly luciferase inhibitor/activator using purifed enzyme and Km concentrations of substrates (counterscreen for miR-21 project). purified FLuc, Km substrates, luminescence inhibition. Potency, µM (highest dose often 57.5 µM), for inactives: top-dose activity change, negative = inhibition, most hits filed as inhibitors. 360,000 tested, 6.9% active;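 note: plate controls were vehicle for no effect and reference inhibitor for full effect; nearly all actives have a fitted effect of over 55% in size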
Target sequence (P08659 whole entry, looked up): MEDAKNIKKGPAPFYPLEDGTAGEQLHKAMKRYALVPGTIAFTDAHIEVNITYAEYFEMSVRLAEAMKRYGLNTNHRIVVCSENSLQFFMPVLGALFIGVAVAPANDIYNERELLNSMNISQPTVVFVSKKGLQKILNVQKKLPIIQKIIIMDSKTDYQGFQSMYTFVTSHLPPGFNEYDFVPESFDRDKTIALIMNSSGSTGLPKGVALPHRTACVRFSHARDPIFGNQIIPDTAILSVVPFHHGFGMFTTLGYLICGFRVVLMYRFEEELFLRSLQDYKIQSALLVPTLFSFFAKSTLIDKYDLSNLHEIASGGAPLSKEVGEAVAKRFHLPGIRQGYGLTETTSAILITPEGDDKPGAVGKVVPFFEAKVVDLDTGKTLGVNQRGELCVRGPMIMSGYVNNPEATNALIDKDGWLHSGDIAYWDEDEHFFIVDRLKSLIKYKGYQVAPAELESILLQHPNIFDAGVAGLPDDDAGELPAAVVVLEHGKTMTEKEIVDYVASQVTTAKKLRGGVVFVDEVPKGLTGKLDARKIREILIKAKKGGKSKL
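Purified P. pyralis luciferase, 10 nM final, with Km-level 10 uM D-luciferin and 10 uM ATP in 50 mM Tris acetate pH 7.5, 10 mM Mg acetate, 0.01% Tween-20, 0.05% BSA; 6-point qHTS titration about 60 µM downward; luminescence read.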
SMN2 splice up: qHTS Assay for Enhancers of SMN2 Splice Variant Expression. 210,000 tested, 2.8% active. HEK293 SMN2-luciferase splicing reporter, luminescence, 30-36 h. Potency, µM (titrated, usually from 46.1 µM), inactives show at the top dose activity change, positive = activation, hits mostly activators; note: % of control where 0% means no effect; nearly all actives have a fitted effect of over 55% in size
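qHTS luciferase splicing reporter: luminescence rises when SMN2 exon 7 is included in transfected HEK293 cells. Compound exposure lasted 30-36 h at 37C, with 4.5 mM final sodium butyrate as control, followed by a ONE-Glo read.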
Rab9 promoter act: qHTS Assay for Rab9 Promoter Activators; Huh7 Rab9 promoter-luciferase reporter, luminescence, 24 h; Potency, µM (titrated, usually from 9.22 µM), for inactives: at the top dose activation, negative = inhibition, usual class: activators; 320,000 tested, 2.8% active; note: % of control where 0% means no effect; nearly all actives have a fitted effect of over 60% in size
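Huh7 reporter line, Rab9 promoter upstream of luciferase. Compound exposure 24 h at 37 °C in reduced-serum medium with 10% FBS. Read-out: luminescence.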
ELG1 genotoxic: qHTS screen for small molecules that induce genotoxicity in human embryonic kidney (HEK293T) cells expressing luciferase-tagged ELG1; HEK293T ELG1-luciferase reporter, luminescence, 16 h; Potency, µM (top dose mostly 46 µM), inactives show at the highest dose activity change, positive = activation, hits mostly activators; 330,000 tested, 1.3% active; AID 504466, 2011; note: % of control where 0% means no effect; nearly all actives have a fitted effect of over 60% in size
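Genotoxicity was scored as increased ELG1-luciferase reporter signal, measured by ONE-Glo luminescence (30 min, room temperature). Compound or vehicle exposure of the HEK293T reporter cells lasted 16 hr at 37°C.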
NPC1 promoter act: qHTS Assay for NPC1 Promoter Activators. 320,000 tested, 2.4% active. Potency, µM (doses to about 9.22 µM), for inactives: at the highest dose activation, hits mostly activators. Huh7 NPC1 promoter luciferase reporter, 24 h. AID 485313, 2010; note: % of control where 0% means no effect; nearly all actives have a fitted effect of over 60% in size
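Stable NPC1-promoter luciferase Huh7 line; cpd (DMSO) 24 h, 37 °C, 5% CO2; Amplite luciferase reagent 10 min RT; luminescence readout. qHTS format.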
KinaseGlo FLuc: Counterscreen for Luciferase (Kinase-Glo TM) Inhibition | Kinase-Glo luciferase, ATP luminescence, 8 min | Luciferin 4-monooxygenase (Photuris pensylvanica), Q27757 | 200,000 tested, 0.28% active | AID 1379, 2008 | Potency, µM (titrated, usually from 38.3 µM), for inactives: at the top dose activity change, negative = inhibition, most hits filed as inhibitors; note: % is set by controls: 0 for no effect and ±100 for the full control effect; nearly all actives have a fitted effect of over 60% in size
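Inhibition of Kinase-Glo luciferase light generation was assessed at 10 uM ATP in pH 7.2 imidazole buffer, with luminescence measured after eight minutes at ambient temperature.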
An asterisk follows results filed as active; u = inconclusive; x = not tested or not shown; [ ] = remark or other dose. A selection: hits, their analogues and other compounds. The true share with any hit is near 7.3%. Calls come from the whole dose curve; as a rule, active = well fitted curve in the direction sought with a large enough effect; inconclusive = small, poorly fitted or top-dose-only effect, or another doubt; inactive = no such curve, though single readings can be large; an effect the other way counts as inactive or inconclusive. Potency is the fitted concentration of half-maximal effect.

SMILES	FLuc counter	SMN2 splice up	Rab9 promoter act	ELG1 genotoxic	NPC1 promoter act	KinaseGlo FLuc
CCOC(=O)N1CCN(c2nc(-c3ccc(OC)cc3)no2)CC1	17µM*	-26%	20%	-1%	u	-1%
Cc1cc(/C=C(\C#N)C(=O)NC2CC2)c(C)[nH]1	12µM*	11µM*	3.2µM*	u	4µM*	-12%
O=C(O)c1cc(-c2ccc(C(F)(F)F)cc2)nc2n[nH]c(-c3ccccc3)c12	3µM*	x	x	x	x	x
COc1ccccc1NC(=O)Nc1c(C)nn(C)c1C	9%	5%	-7%	0%	1%	0%
COCCn1cnnc1SCC(=O)Nc1ccc(N2CCCCC2)cc1	19µM*	x	-1%	3%	0%	x
COc1ccc2oc(=O)c(-c3nc(-c4ccc(C)c(C)c4)cs3)cc2c1	-11%	x	x	x	x	x
O=C1OCCC1Sc1nnc(-c2ccc(Br)cc2)o1 (stereo not drawn)	6µM*	-2%	-5%	-2%	0%	1%
Cc1ccc(-n2c(=S)sc3c(=O)n(-c4ccccc4F)c(SCC(=O)O)nc32)cc1C	5%	x	-1%	-1%	-2%	x
CC1CCc2c(C(=O)Nc3cccc(-c4nn[nH]n4)c3)csc2C1 (stereo not drawn)	2.7µM*	x	u	u	16%	x
COc1cc(CN2CCCC(CO)(Cc3cccc(Cl)c3)C2)cc2c1OCO2 (stereo not drawn)	3%	x	-3%	-4%	-4%	0%
COc1ccc(N2CCN(C(=O)c3cc4c(C)nc5ccccc5c4o3)CC2)cc1	-1%	x	-3%	-6%	-4%	x
O=C(Cc1ccc2c(c1)OCO2)NN=Cc1ccc([N+](=O)[O-])o1	x	x	x	-7%	x	x
COC(=O)c1[nH]c2ccccc2c1NC(=O)CN1CCN(Cc2ccc3c(c2)OCO3)CC1	1%	13%	-2%	-10%	7%	-3%
COc1cc(-c2cc(=O)c3c(O)cc(O)cc3o2)ccc1O	15µM*	x	22%	u	29%	x
Cc1nn(-c2nc3ccccc3s2)c(N)c1-c1ccc(Cl)cc1	3µM*	11µM*	u	u	u	0%
CC(/C=C/C(=O)NO)=C\[C@@H](C)C(=O)c1ccc(N(C)C)cc1	x	1.4µM*	x	x	x	1%[39.9 µM]
COc1ccc2[nH]c(C(=O)Nc3ncc(C)cc3Br)cc2c1	19µM*	x	14%	0%	0%	x
CC(=O)Nc1ccc(/C(C)=N/NS(=O)(=O)c2ccc(C)cc2)cc1	3%	-18%	0%	1%	-2%	-1%
Cc1cccc2sc(NNC(=O)c3cc(=O)c4ccccc4o3)nc12	4.8µM*	x	u	u	u	x
COC(=O)N/N=C\c1ccc(OC(=O)c2ccco2)cc1	u	-43%	-2%	-1%	4%	u
O=C(NCCc1ccccc1)c1cccc([N+](=O)[O-])c1	u	11µM*	30%	u	25%	1%
O=C(O)c1cccc(NC(=O)c2cn(-c3ccccc3)nc2-c2ccc([N+](=O)[O-])cc2)c1	17µM*	x	0%	0%	-8%	x
COc1ccccc1OCCNC(=O)CNC(=O)c1ccc2c(c1)OCO2	-1%	x	8%	1%	0%	x
Cc1ccc(Nc2ncc3c(n2)CC(C)(C)CC3=O)cc1	12µM*	11µM*	1.6µM*	u	2.2µM*	3%
CC(=O)N1CC(C)Sc2ccc(S(=O)(=O)NC3CCCCC3)cc21 (stereo not drawn)	6%	x	-17%	-3%	-7%	x
SMILES	FLuc counter	SMN2 splice up	Rab9 promoter act	ELG1 genotoxic	NPC1 promoter act	KinaseGlo FLuc
Cn1cccc1/C=C1\CCc2ccccc2C1=O	1.5µM*	1µM*	0.13µM*	u	0.35µM*	10µM*
CCOc1cccc(C2C(C(=O)c3ccc(C)o3)=C(O)C(=O)N2c2nccs2)c1 (stereo not drawn)	-3%	x	-2%	0%	-2%	x
C#CCNC(=O)/C=C/c1ccc(OC)cc1	21µM*	14µM*	u	u	28%	-15%
COC(=O)C1=C(C)N(Cc2ccccc2)C(=O)N[C@H]1c1ccc(Br)cc1	4%	-1%[9.22 µM]	-7%	-5%	0%	-1%[7.66 µM]
CCCCc1nc2sc3c(=O)n(N)cnc3c2c2c1CCCC2	3%	-5%	-1%	1%	-2%	0%
CC(NC(=O)c1cc(-c2ccc3c(c2)OCO3)nc2ccccc12)C(C)(C)C (stereo not drawn)	-14%	6%	-3%	0%	0%	-1%
O=C(COc1ccccc1)NC1=NCCS1	7.6µM*	-28%	-2%	15µM*	-5%	-24%
CCCC(=O)Nc1ccc(-c2cn3cccnc3n2)cc1	17µM*	x	u	13%	28%	x
O=C(c1cc2nc(-c3ccco3)cc(C(F)(F)F)n2n1)N1CCN(c2ccccc2)CC1	0%	3%	-7%	-21%	0%	1%
Cc1cccc(S(=O)(=O)Nc2ccc(-c3nc4ccc(C)cc4s3)cc2)c1	3µM*	11µM*	2.8µM*	u	2.8µM*	-1%
CC(C)c1cc(C(=O)N2CCCC(Nc3ccc(F)cc3)C2)n[nH]1 (stereo not drawn)	-3%	x	-1%	1%	0%	x
COc1ccc(C(=O)NCc2cn3ccsc3n2)cc1OC	0%	-4%	0%	-1%	8%	0%
COc1ccc(C(=O)Cc2cc(OC)c(OC)cc2[N+](=O)[O-])cc1	9.5µM*	u	u	15%	u	-1%
COc1cccc(-n2ccnc2SCC(=O)Nc2ccc(Cl)c(Cl)c2)c1	-16%	x	x	x	x	x
CCC(NC(=O)c1cc(COc2cncc(Cl)c2)on1)c1ccncc1 (stereo not drawn)	1%	x	-4%	-10%	1%	x
CC1CCN(c2ccc3nnc(CCC(=O)Nc4ccc(F)cc4)n3n2)CC1	0%	x	-2%	-3%	-5%	x
CC(=O)c1ccc(-c2cccc([C@H]3[C@@H]4C=CC[C@@H](C)[C@@H]4C(=O)N3Cc3ccccc3)c2)cc1	x	x	x	1%	x	-1%[39.9 µM]
Cc1[nH]c2ccccc2c1/C=N/Nc1ccc([N+](=O)[O-])cc1	u	x	0%	-1%	0%	x
C=CCn1c(SCC(N)=O)nnc1-c1ccccc1O	-1%	x	11%	-6%	-1%	x
CCS(=O)(=O)c1ncc(N(Cc2ccccc2)Cc2ccco2)c(C(=O)Nc2ccc(C)c(C)c2)n1	-6%	x	x	x	x	x
Cc1cc(C)n(-c2nc(-c3cccc(Cl)c3)cs2)n1	11µM*	18%	u	u	u	-4%
